Source: PubChem (National Center for Advancing Translational Sciences (NCATS))
TDP-43 rescue: qHTS of TDP-43 Inhibitors: NCGC Sytravon Library Screen | Potency, µM (titrated, usually from 46.1 µM), most hits filed as activators | yeast TDP-43 toxicity rescue, BacTiter-Glo growth, 24 h | AID 1347073, 2019 | hit rate 0.45% among 45,000; active means well fitted activation curve with a large enough effect; further: 0% is about no effect; nearly all actives have a fitted effect of over 55% in size
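TDP-43-expressing yeast, pregrown in raffinose, seeded at OD600 0.02 in galactose medium with compound for 24 hr at 30 deg C. Growth read by BacTiter-Glo luminescence, so rescue of toxicity appears as activation.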
An asterisk follows results filed as active; i = inactive. The full list was thinned out, with hits kept by preference. Potency means the concentration at half of the fitted maximal effect.

SMILES	TDP-43 rescue
O=C(Nc1cccc(Cl)c1)c1ccc2c(c1)OCCO2	i
CC(=O)Nc1nc(-c2ccc([N+](=O)[O-])cc2)cs1	i
Cc1ccc(CSCc2ccc(C(=O)NCCC(C)C)o2)cc1	i
Cc1ccc(CNC(=O)CN(C(=O)C2(C)CC(=O)N=C3C=CC=CN32)c2cccc(C)c2C)cc1 (centres undefined)	i
COc1ccc(C(=O)OCC(=O)c2ccc[nH]2)c(OC)c1	i
CCOC(=O)COc1ccccc1/C=N/O	i
Cc1cc2c(c(N3CCOCC3)n1)C(=O)OC2	i
N/C(=N\OC(=O)Cc1ccccc1)c1ccc([N+](=O)[O-])cc1	11.2µM*
CN1CCN(c2ccccc2NC(=O)c2ccc([N+](=O)[O-])cc2Cl)CC1	i
Cc1cccc(Nc2c3c(nc4nncn24)CCC3)c1	i
O=C(O)Cc1coc2ccc3ccccc3c12	12.6µM*
N/C(=N\OC(=O)CC1CCCCC1)c1ccc([N+](=O)[O-])cc1	17.8µM*
CCCN(CCC)C(=O)Cn1c(=O)n(CCCCCC(=O)NCc2ccc3c(c2)OCO3)c(=O)c2sccc21	i
COc1ccc(CCNC(=O)C2=C(C)C(=O)OC23CCCCC3)c(OC)c1	i
COc1ccc(-n2nc([N+](=O)[O-])c(=NCCc3cccc(C)c3)n2O)cc1	12.6µM*
O=C(Nc1ccc(Cl)cn1)c1ccc(COc2ccccc2Br)o1	11.2µM*
O=C(O)c1nn(CCOc2c(Cl)cccc2Cl)c(=O)c2ccccc12	i
Cc1cccc(C)c1OCc1nc2c3cnn(-c4ccccc4F)c3ncn2n1	i
Cc1cc(-c2nn(-c3ccccc3F)cc2CN2CCN(c3ccncc3)CC2)c(C)s1	i
CCOC(=O)NC(=S)Nc1cccc(NC(=S)NC(=O)OCC)c1	i
CN1CCN(c2nc3ccccn3c(=O)c2/C=C(\C#N)S(=O)(=O)c2ccc(Cl)cc2)CC1	i
O=C(O)c1ccccc1OCCOc1ccccc1	22.4µM*
NC(=O)N/N=C/c1coc2ccc3ccccc3c2c1=O	i
CCC(C)/C(C)=N/NC(=O)c1ccccc1OCCOc1ccccc1 (centres undefined)	i
COc1cc(C(=O)NNC(=O)c2ccc3c(c2)OCCO3)cc(OC)c1OC	i
SMILES	TDP-43 rescue
CCOC(=O)c1oc2c(c1C)-c1nn(Cc3ccccc3Cl)cc1CC2	i
O=C1c2cccc3c(O)ccc(c23)C(=O)N1c1ccc(Cl)cc1	i
CCc1nnc(NC(=O)c2ccc(COc3ccccc3Cl)o2)s1	i
C=CCSc1nc(C)cc2c1C(=O)OC2	10µM*
CCOc1cccc(C(=O)NC(=S)Nc2cccc(C)c2)c1	20µM*
COc1ccc(Cc2nc3c4cnn(-c5ccccc5F)c4ncn3n2)cc1	i
COc1cc(/C=C(\C#N)C(=O)Nc2cccc3ncccc23)cc(OC)c1OC	i
COc1ccccc1-c1cnc(C(O)c2cccc(CN3CCCCC3)c2)[nH]1 (centres undefined)	i
CCCC(=O)N1CCCC1(C)C(=O)Nc1cc(OC)c(OC)c(OC)c1 (centres undefined)	i
Cn1cc(/C=N/NC(N)=S)c2ccccc21	i
Cc1c(C(=O)O)oc2c1-c1nn(Cc3ccccc3Cl)cc1CC2	11.2µM*
CC(=O)Nc1ccc(NC(=O)c2c(C)nn(Cc3ccccc3Cl)c2C)cc1	i
Cc1cc[n+](CC(=O)Nc2nc3ccccc3s2)cc1	i
O=C(NCCc1nc2ccccc2n1Cc1ccc(Cl)cc1Cl)c1ccco1	i
Cc1ccc(-c2csc3nc[nH]c(=S)c23)cc1	14.1µM*
O=C(NCc1cccs1)c1ccc2nc([C@@H]3O[C@H](CO)[C@H](O)[C@H](O)[C@H]3O)[nH]c2c1	i
O=C(N/N=C/c1ccccc1O)NC12CC3CC(CC(C3)C1)C2	i
O=C(NC(=S)NNC(=O)c1ccccc1O)c1cccnc1	i
CCN(CC(=O)NCc1ccco1)S(=O)(=O)c1ccc(OC)cc1	i
COc1ccc2c(c1)Cc1sc(NC(=O)c3ccc(Cl)cc3)nc1-2	i
O=C(O)CCCC(=O)N1N=C(c2ccccc2)CC1c1ccc2nccnc2c1 (centres undefined)	i
Cc1ccc(NC(=O)Nc2ccc(F)c(Cl)c2)cc1	i
Cc1ccccc1/C=N/Nc1nc2ccccc2c(=O)n1O	i
CCc1ccc(C(=O)COC(=O)c2ccc(Cl)nc2)cc1	i
CC(=O)Nc1ccc(S(=O)(=O)NNC(=O)c2cccc(Cl)c2)cc1	i
SMILES	TDP-43 rescue
O=C(Cn1cnnn1)NCCc1ccc(Cl)cc1Cl	i
CC(O)(c1cccc(F)c1)c1nc(-c2cccc(F)c2)cs1 (centres undefined)	i
O=C(CSCc1ccc(Cl)cc1)Nc1ccccc1O	i
CCc1nc2ccc(C(=O)NCCOc3ccc(OC)cc3)cn2c1N(CCC(C)C)CCN(C)C	i
NC(=O)NC(=O)COC(=O)CCSc1ccccc1	i
COc1ccc(CNC(=O)c2nn(-c3ccccc3)cc2OC)cc1	i
COc1ccc(/C=C(\C#N)C(=O)OCC(=O)Nc2c(C)cccc2C)cc1	i
CCC(C)c1ccc(O)c(NC(=S)NC(=O)c2cccnc2)c1 (centres undefined)	10µM*
CCc1ccc2nc(NC(=O)CCCc3cccs3)sc2c1	i
COc1ccc(/C=C(/NC(=O)c2ccco2)C(=O)N2CCCC2=O)cc1	i
O=C(Cc1cccs1)Nc1nc2ccccc2s1	15.8µM*
Cc1ccccc1-c1cnn(-c2cccc([N+](=O)[O-])c2)c1N	12.6µM*
O=C(CCCSc1ccc(Cl)cc1)Nc1ccccc1O	11.2µM*
CC(=O)Nc1ccc(C(=O)N2CCCCC2c2cc(C(=O)N3CCOCC3)no2)cc1 (centres undefined)	i
Nc1c(-c2ccccc2)c(CN2CCOCC2)nn1-c1cccc([N+](=O)[O-])c1	i
O=C(CCl)Nc1cccc(-c2cnc3ccccc3n2)c1	12.6µM*
O=C(CN1CCc2ccccc21)NCc1ccccc1Cl	12.6µM*
O=C(O)CCC(=O)Nc1cccc(-c2csc(-c3ccccc3)n2)c1	i
Cc1ccc(C(=O)NCC(=O)Nc2ccc(Cl)cc2)s1	i
Clc1ccc(-c2cnc3ccccc3n2)cc1	i
S=c1[nH]cnc2scc(-c3ccc(Br)cc3)c12	i
COc1ccc(N2CCOCC2)c(NC(=O)c2cc3ccccc3o2)c1	i
COc1cc(OC)cc(C(=O)OCc2ccc([N+](=O)[O-])cc2)c1	i
COc1cccc(CNC(=O)Cn2nc([N+](=O)[O-])c(Br)c2C)c1	i
Cc1cc(C)cc(NC(=S)NCC2CCN(C(C)c3ccccc3)C2)c1 (centres undefined)	i
SMILES	TDP-43 rescue
O=C(O)C1CC(O)CN1c1nc(Cl)ccc1[N+](=O)[O-] (centres undefined)	i
CC1CN(S(=O)(=O)c2cccc(C(=O)N3CCC(C(N)=O)CC3)c2)CC(C)O1 (centres undefined)	i
Cc1ccc(OCCC(=O)Nc2ccc(F)c(F)c2)cc1	i
CC1(C(=O)O)CCCN(C(=O)C2(c3ccc(Cl)cc3)CCCC2)C1 (centres undefined)	14.1µM*
Cc1ccc([N+](=O)[O-])cc1NC(=S)NC(=O)c1cccnc1	i
O=C(/C=C/c1ccncc1)c1ccc2c(c1)OCCO2	i
CN(c1ccc(C(=O)N2CCCCCC2)cc1)S(=O)(=O)c1ccc(Cl)cc1	i
O=C(CCl)N=c1sccn1Cc1ccc(Cl)cc1Cl	20µM*
